High-throughput results from PubChem BioAssay.
ssDAF12 agonist: activates DAF-12 receptor from parasite S. stercoralis; HEK293 ssDAF-12/GRIP1 lit1-tk-luc reporter, luminescence; % of 3 µM dafachronic acid response; activation, % at 6.8 µM; hit rate 1% among 370,000; AID 652126;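 active means activation above the mean over all tested compounds plus 3 SD, cut at about 0.9% in these data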;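 further: 0% = DMSO-only wells and 100% = 3 µM delta7-dafachronic acid wells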
DAX1 inh-1: inhibits human nuclear receptor DAX1 | HEK293 Gal4-DAX1 luciferase reporter, luminescence | inhibition, % at 6.75 µM | hit rate 0.99% among 340,000 | AID 504766;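 active means inhibition above the mean over all tested compounds plus 3 SD, cut at about 4.2% in these data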;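 further: 0% = DAX1-transfected cells with DMSO and 100% = empty-vector control cells with DMSO; inhibition shows as a rise in luminescence from relieved DAX1 repression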
Target sequence (P51843 207-470 limits assumed): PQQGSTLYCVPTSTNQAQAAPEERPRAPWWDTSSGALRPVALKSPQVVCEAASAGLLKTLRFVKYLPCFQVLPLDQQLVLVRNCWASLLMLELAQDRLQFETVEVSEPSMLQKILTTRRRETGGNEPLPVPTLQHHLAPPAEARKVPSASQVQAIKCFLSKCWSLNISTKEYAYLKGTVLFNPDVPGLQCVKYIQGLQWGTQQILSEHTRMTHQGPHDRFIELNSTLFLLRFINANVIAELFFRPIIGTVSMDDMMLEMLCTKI
DAX1 inh-2: inhibitors of DAX1 repression of SF-1 activated StAR promoter; HEK293T StAR-luciferase reporter, SF-1/DAX-1 repression relief; inhibition, % at 6.8 µM; hit rate 1.1% among 370,000; AID 652010;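 active means inhibition above the mean over all tested compounds plus 3 SD, cut at about 3.6% in these data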;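 further: 0% = DAX-1 cells with DMSO and 100% = cells lacking DAX-1 with DMSO; higher inhibition means more luminescence from relief of DAX-1 repression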
hgDAF12 agonist: activates the H. glycines DAF-12 receptor ligand-binding domain; HEK293 GAL4-hgDAF12 UAS-luciferase reporter, agonist luminescence; normalized to butyrate control; activation, % at 6.8 µM; hit rate 1.8% among 370,000; AID 687014;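 active means activation above a cutoff set at the mean of all screened compounds plus 3 SD, cut at about 10% in these data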;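 further: 0% = DMSO wells and 100% = sodium butyrate wells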
hcDAF-12 act: H. contortus DAF-12 activation, primary screen. hit rate 1.4% among 370,000. HEK293 hcDAF-12 lit1-tk-luc reporter, luminescence; 0% DMSO, 100% Δ7-dafachronic acid. activation, % at 6.8 µM;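 active means activation above the mean of all tested compounds plus 3 SD, cut at about 5.5% in these data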;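 further: 100% = response to 3 µM Δ7-dafachronic acid high control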
An asterisk follows results filed as active; / = not tested or not shown. Only some compounds are listed: those with a hit (about 4.1% of all), similar ones and a draw of the others.

SMILES	ssDAF12 agonist	DAX1 inh-1	DAX1 inh-2	hgDAF12 agonist	hcDAF-12 act
CCn1cc(CN2CCN(Cc3ccccc3)C(CCO)C2)c2ccccc21 (stereo unspecified)	0	4.2*	0	1	5
COC(=O)c1cc(-c2ccc(-c3ccccc3)c(F)c2)c(=O)n2c1CCC2	-1	/	0	0	-1
CCCCCCCCN1C(=O)[C@@H](CC(=O)NCc2cccs2)C[C@@]2(C(=O)OC)C1=C[C@H](C1CCCC1)O[C@@H]2C	-1	/	0	-1	2
CC1CCc2nc(NC(=O)C3CCCO3)sc2C1 (stereo unspecified)	1	1	3.7*	12*	6.5*
N#Cc1c2c(c(Nc3ccccc3)n3c1nc1ccccc13)CCC2	-1	0	0	1	0
CNc1ccc(-c2cccc(CO)c2)cn1	-1	/	1	11*	3
Cc1cc(F)ccc1C(O)c1ncc(-c2ccc3ccccc3c2)[nH]1 (stereo unspecified)	0	/	3.7*	-1	-1
COC(=O)C1CN(C2CC2)CCS(=O)(=O)N1Cc1cn(Cc2ccc(Cl)cc2)nn1 (stereo unspecified)	-1	/	1	-2	-1
c1ccc2[nH]c(COCc3nc4ccccc4[nH]3)nc2c1	-1	/	/	1	-2
Cc1ccc(S(=O)(=O)N2CCCN(C(=O)c3ccc(-n4nccc4C)cc3)CC2)cc1	-1	0	2	-1	-2
CN(C)c1ccc(C(=S)NC2CCCCC2)cc1	0	5.1*	4.3*	13*	4
Cc1nc2sc(C(=O)NC3CC3)c(N)c2c(C)c1Cl	0.9*	/	1	8	4
Cn1c(=O)c2sccc2n2c(CCCC(=O)NCc3ccco3)nnc12	-1	0	-1	0	2
O=C(Cc1ccccc1[N+](=O)[O-])NCc1ccncc1	1.1*	1	0	0	5
COC(=O)C1=C(C)N(Cc2ccccc2C(F)(F)F)C(=NCc2ccccc2C(F)(F)F)NC1c1cccc(F)c1 (stereo unspecified)	-1	/	0	2	0
COC(=O)C/C(C)=N/Nc1ccc(S(=O)(=O)N2CCCC2)cc1[N+](=O)[O-]	-1	4.5*	0	-4	-2
CC(C(=O)N1CCc2ccccc21)N1CCN(S(=O)(=O)c2cccs2)CC1 (stereo unspecified)	-1	-1	0	-1	-1
CCOc1ccccc1NC(=S)N1CCC(NC(=O)C(C)(C)C)CC1	-1	5.0*	-1	3	1
C=CCn1c(C)cc(C(=O)COC(=O)c2ccc(N)c([N+](=O)[O-])c2)c1C	0	3	2	12*	5
Cc1ccc(CN(C)C(=O)C2CCN(C(=O)Nc3ccccc3)CC2)o1	0	0	2	-2	1
CC(=O)Nc1cc(-c2cccc(F)c2)cn2c(-c3ccc(F)c(Cl)c3)cnc12	-1	/	4.5*	-2	0
Cc1cccc(NC(=O)c2cnc3sccn3c2=O)n1	-1	1	1	3	1
COCCN(C(=O)CC1C(=O)NCCN1Cc1ccc(-c2ccccc2)cc1)C(C)C (stereo unspecified)	-1	1	-1	-5	1
Cn1c(-c2ccccc2[N+](=O)[O-])[n+](C)c2ccccc21	0	5.0*	-1	-2	0
Cc1c(C(=O)OCC(C)(C)CN(C)C)oc2ccccc12	-1	2	4.0*	7	0
SMILES	ssDAF12 agonist	DAX1 inh-1	DAX1 inh-2	hgDAF12 agonist	hcDAF-12 act
O=C(c1ccc(N2CCOCC2)cc1)c1cccs1	0	3	3.8*	12*	6
COc1ccccc1/C=C/C=N/n1c(-c2ccccn2)n[nH]c1=S	-1	1	1	5	5.6*
O=c1ccc(N=Nc2ccccc2)ccc1O	0	0	0	4	4
Cc1nc(Nc2ccccc2)sc1C	-1	7.2*	0	1	2
COC(=O)CC#C[C@H](C)[C@@H](NS(C)(=O)=O)C1CCCCC1	1	/	1	-2	0
COC(=O)CSc1nc(C)c2c(n1)CCCC2	-1	4.6*	1	0	-1
CCCCNC(=O)NC1CCN(CC(=O)Nc2ccc3c(c2)OCCO3)CC1	-1	/	0	0	0
CCCn1c(-c2cccc([N+](=O)[O-])c2)nc2c1c(=O)[nH]c(=O)n2Cc1ccccc1	-1	6.4*	-1	0	0
Cc1ccc(C(=O)Nc2nc(=O)n(C)s2)cc1	-1	5.6*	1	6	5
COc1ccc(NC(=O)C(=O)NCCN2CCN(C(=O)c3ccc(C)cc3)CC2)cc1	1.2*	1	0	-1	-3
OC(CNc1ccccc1)Cn1ccc2ccccc21 (stereo unspecified)	-1	0	0	-1	0
CCCCNC(=O)C[C@H]1C[C@@]2(C(=O)OC)C(=C[C@H](C(C)C)O[C@@H]2C2CC2)N(Cc2ccco2)C1=O	-2	/	0	-2	-3
O=C(NC(=S)Nc1ccc(Br)c(Cl)c1)C1CC1	0	1	0	2	5.8*
CCN(CC)CCCn1c2c(c(SCC(=O)Nc3cccc4ccccc34)nc1=O)CCC2	0	-1	3.8*	-1	3
Cc1ccc(N2C(=O)CC(Cn3nc(C)cc3C)C2=O)cc1 (stereo unspecified)	-1	-1	1	1	0
CCC(C)C(NC(N)=O)C(=O)Nc1ccc(C(=O)OC)cc1 (stereo unspecified)	-1	4.4*	1	4	-1
N/C(=N\OC(=O)c1ccc2c(c1)OCO2)c1cccc(Br)c1	0	0	1	6	2
CC(/C=C/c1ccccc1F)=N\NC(=O)c1ccc(Cl)cc1	-1	-1	0	6	-1
CC1CCC2(CCC(=O)N2C[C@@H](O)c2ccccc2)CC1 (stereo partly specified)	-1	/	/	-1	0
CCc1ccc(N2CN=c3s/c(=C\c4ccccc4)c(=O)n3C2)cc1	-2	5.3*	0	1	-3
Cc1cccc(NC(=O)Cc2ccc(-c3ccccc3)cc2)n1	0	0	1	2	-2
COCCNC(=O)CN(C(=O)Cn1nnc2ccccc21)c1ccc(C)cc1	0	4.5*	1	-3	1
CCOC(=O)CSc1nc2cc(C)ccc2cc1C#N	0	2	3	11*	2
COC(=O)[C@]12C[C@H](CC(=O)N3CCSCC3)C(=O)N(CCc3ccc(OC)c(OC)c3)C1=C[C@H](COCc1ccccc1)O[C@@H]2C	-1	/	-2	-2	-2
COc1ccc2c(c1)nc(-c1cccc(Br)c1)c(=O)n2C(c1ccccn1)c1nc2ccccc2[nH]1 (stereo unspecified)	0.9*	/	2	9	4
CC(C)(C)c1ccc(C(=O)Nc2cc(Cl)ccc2C(=O)O)cc1	0	/	/	4	3
O=C(O)c1cccc(COc2ccccc2Cl)c1	0	-6	4.5*	7	4
O=c1c2ccccc2n(Cc2ccccc2)n1[C@@H](Cc1ccccc1)Cn1cc(-c2ccc(-c3ccccc3)cc2)nn1	-2	/	0	-3	-1
